Here are results for 40 sequences from the supplement of paper PMC10681739.
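For RUNX1 binding intensity (PBM fluorescence), RUNX1 alone in this document: Full-length recombinant human RUNX1 bound to double-stranded 36-bp genomic probes on a high-density microarray, scored as Alexa488 fluorescence per spot via anti-RUNX1 antibody, median of four replicate spots.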

In one assay the target is RUNX1 (UniProt Q01196). The assay is described as follows: RUNX1 binding intensity (PBM fluorescence), RUNX1 alone (arbitrary fluorescence units); higher = stronger binding. The conditions noted are these: RUNX1 concentration 2 nM; ETS1 concentration 0 nM. As to the method: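 Cooperative gcPBM on 36-bp genomic probes with neighbouring ETS1 and RUNX1 sites. Recombinant human RUNX1 (2 nM) was incubated alone or with ETS1 (25 nM) and detected with anti-RUNX1 antibody plus Alexa488 secondary. Values are medians over 4 replicate spots; the RUNX1+ETS1 data were normalised to the RUNX1-only data. The probes sit in constant array flanks that are not printed.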
RUNX1, sequence (Q01196 whole entry): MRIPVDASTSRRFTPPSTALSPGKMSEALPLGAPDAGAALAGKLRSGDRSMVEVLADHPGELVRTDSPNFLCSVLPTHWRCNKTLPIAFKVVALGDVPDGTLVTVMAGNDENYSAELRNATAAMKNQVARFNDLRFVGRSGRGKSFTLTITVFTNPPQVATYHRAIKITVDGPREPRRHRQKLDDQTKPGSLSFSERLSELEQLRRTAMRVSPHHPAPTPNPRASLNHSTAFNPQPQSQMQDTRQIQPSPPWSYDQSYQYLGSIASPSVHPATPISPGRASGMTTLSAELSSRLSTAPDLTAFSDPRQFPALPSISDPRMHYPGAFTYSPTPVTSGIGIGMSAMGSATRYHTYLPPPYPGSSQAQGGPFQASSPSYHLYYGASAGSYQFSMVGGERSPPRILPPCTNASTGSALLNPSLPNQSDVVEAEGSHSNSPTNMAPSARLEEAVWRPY
Regarding GCCCCCATGCTTCCTGTTGTGGGAGATGAAGTGTGG, the RUNX1 binding intensity worked out at 878.
For the sequence CATGGTGGTGACGCAGGATGTGGTGGTGGTGTAGAA, the RUNX1 binding intensity came out at 707.
Regarding CGCCTGCCCCACTTCCGCCCGGACCCGCAGCCCCTA, the RUNX1 binding intensity is 1240.
Sequence CTTCTGAGAGGAGGATGTGGTCAGATACCTACAAAT yielded an RUNX1 binding intensity of 854.
On the same count and under the same terms, in the case of CTACGACTTCCGTGATGCCTTGCGGTTGCTGTAGCC it was 2700.
Turning to GTGTTTCCTCTTTGTTTTGGGGCTGTGGTTGCCACA, the RUNX1 binding intensity is 1330.
Consider GTAAATAAAGAGGAAGTCCCTATGCGGGGGATGGGG, for which the RUNX1 binding intensity is 850.
As to TCTGGGACAGGAAAGACTTGTGGTTACTGCTGTTGA, the RUNX1 binding intensity turned out to be 1390.
For ACTTGACTTCCTGTGGGGTGTGTGGTGTCTGCACTT, the RUNX1 binding intensity came to 798.
TGCTCAGAAGGGCATCCGGTTGCGGAGAAGGTACAC registered an RUNX1 binding intensity of 653.
For the sequence GGCGGCTTCCGGGATCTGCCTGGCGGTTGCTTTGTC, the RUNX1 binding intensity worked out at 729.
For the sequence CCTACACTTCCCAGAGAACCTAGCGGTTACGCCAAC, the RUNX1 binding intensity is 1340.
Turning to GCAACGGAGTCCGGAAGAACCACAGAGACGCGGCTC, the RUNX1 binding intensity turned out to be 730.
In turn, GGGCGGGTCAGCGGAAGTGAGGGCGGTTGAGGCTGG registered an RUNX1 binding intensity of 742.
As to CACCTCAGCTTCCTGTGTAGCTGGGACCACAGGCAT, the RUNX1 binding intensity came to 827.
The sequence AGACGGGACCGGAAGCCGGGCCGCAGGCGGCCGGGC gave an RUNX1 binding intensity of 811.
Still for that read-out and setting: next, AACCCACCGGATGGAAGCTGCCACTCAGCCGCAGGA: 836.
ATGCTAGAAAGCAGGAAGCCACAGACACGCCCCAAC returned an RUNX1 binding intensity of 857.
The sequence GCCACACAGGCAGGAAAGCCACAGCCCACGTCTCCG registered an RUNX1 binding intensity of 867.
As to CGCCGCTCAACTTCCGGCAACCACAGCTCTCTCTGA, the RUNX1 binding intensity turned out to be 1070.
Still for that read-out and setting: next, ACCCCAGGTACCGGAAGACCACAATTCCCAGGAGTC: 1020.
Consider CGGGAACACCCACTTCCGCCACAGACCTGCTCAAAA, for which the RUNX1 binding intensity came to 1090.
For AGGAGCCGGAAGTCCCGCCCACGCACCCCCCGCAGG, the RUNX1 binding intensity came to 857.
Regarding AGGTTTTGAAAGAGGAAACCACATACCCGAAAACCA, the RUNX1 binding intensity was 1030.
GCCCAGTTCTCGCATCCGGTCTGCGGCGCGCTCGGG came in with an RUNX1 binding intensity of 828.
For AACATCCGGTTCCCGGTTCTGCCCCCTACCGCAGCT, the RUNX1 binding intensity is 917.
On the same count and under the same terms, in the case of AGACCCGGAAATGGTGGGTGTTTCTTGCAACCACGG it was 668.
Sequence AACAGCACACAGGAAGTTACCGCTGAAGCAAAGGAG registered an RUNX1 binding intensity of 813.
As for CCAGCCCAGGAAACAAGGAACCCCAAAGCCACAGGA, the RUNX1 binding intensity worked out at 828.
Take GGAGAGTTGACTTCCGGCGGCTTGTGGGAGTGCTGG: the RUNX1 binding intensity was determined as 771.
GCCTCCTCCCATTTCCTCCATGTGGTCAATCCAGTT yielded an RUNX1 binding intensity of 2070.
On the same count and under the same terms, in the case of GTTGTCTTGCCCAAAGGAAGTGGTTACTAGACCAGA it was 793; in that of TAGACTAACAGGGGAGGAAGTGGGTTGCAAGCCGTG, 683; in that of AAAAGGCACCAGGAAATGACAGCACCGCAGCACGCC, 717.
TTGCTCCCGGAAGCCCCGCCCGACCGCGGCTCCTGA yielded an RUNX1 binding intensity of 865.
Still for that read-out and setting: next, CCCAATTTCCTTTGCTCTGCTGTCTGCCAACCGCAA: 2740; GGCAACCTGAGCTTCCGTGTAAAACCACAGTGTGAC: 1100; CCACCCTCCGTCCGGCCGCGACCGCGAGGAGGAAGA: 841.
The same measure, in the same setting: in the case of ACAGATCCAAGGAAGCATATCCCGCAAGCAACTGTT it was 797; in that of CAAAGTGATGGGGGAAATGGTTGTGGTTTTGGGTGG, 1180.

In a further assay the target is T1, ETS1 (UniProt P14921).
T1 sequence: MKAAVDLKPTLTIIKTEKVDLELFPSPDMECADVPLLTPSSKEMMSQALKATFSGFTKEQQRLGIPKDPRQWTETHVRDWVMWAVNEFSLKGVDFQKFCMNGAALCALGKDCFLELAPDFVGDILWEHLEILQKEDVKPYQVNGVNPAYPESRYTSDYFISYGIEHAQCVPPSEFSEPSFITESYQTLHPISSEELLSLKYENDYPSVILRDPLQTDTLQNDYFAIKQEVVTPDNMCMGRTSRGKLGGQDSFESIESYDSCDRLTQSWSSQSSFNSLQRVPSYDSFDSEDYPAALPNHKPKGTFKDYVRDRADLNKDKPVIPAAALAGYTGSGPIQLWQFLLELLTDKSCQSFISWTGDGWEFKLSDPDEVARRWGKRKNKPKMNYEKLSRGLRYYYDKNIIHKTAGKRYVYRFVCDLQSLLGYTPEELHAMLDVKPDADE
Briefly: ETS1 binding intensity (PBM fluorescence) in presence of RUNX1, normalised to ETS1-only experiment (arbitrary fluorescence units); higher = stronger binding. The conditions noted are these: ETS1 concentration 1 nM; RUNX1 concentration 25 nM.
For the sequence GCCCCCATGCTTCCTGTTGTGGGAGATGAAGTGTGG, the ETS1 binding intensity was determined as 1710.
Take CATGGTGGTGACGCAGGATGTGGTGGTGGTGTAGAA: the ETS1 binding intensity was 5340.
Regarding CGCCTGCCCCACTTCCGCCCGGACCCGCAGCCCCTA, the ETS1 binding intensity was 3210.
Regarding CTTCTGAGAGGAGGATGTGGTCAGATACCTACAAAT, the ETS1 binding intensity was found to be 7800.
Consider CTACGACTTCCGTGATGCCTTGCGGTTGCTGTAGCC, for which the ETS1 binding intensity is 1380.
On to GTGTTTCCTCTTTGTTTTGGGGCTGTGGTTGCCACA, for which the ETS1 binding intensity came out at 600.
As for GTAAATAAAGAGGAAGTCCCTATGCGGGGGATGGGG, the ETS1 binding intensity stood at 2060.
For TCTGGGACAGGAAAGACTTGTGGTTACTGCTGTTGA, the ETS1 binding intensity amounted to 4470.
For ACTTGACTTCCTGTGGGGTGTGTGGTGTCTGCACTT, the ETS1 binding intensity was 901.
For the sequence TGCTCAGAAGGGCATCCGGTTGCGGAGAAGGTACAC, the ETS1 binding intensity stood at 2000.
For GGCGGCTTCCGGGATCTGCCTGGCGGTTGCTTTGTC, the ETS1 binding intensity was found to be 525.
In the case of CCTACACTTCCCAGAGAACCTAGCGGTTACGCCAAC, the ETS1 binding intensity was 505.
In the case of GCAACGGAGTCCGGAAGAACCACAGAGACGCGGCTC, the ETS1 binding intensity is 694.
GGGCGGGTCAGCGGAAGTGAGGGCGGTTGAGGCTGG: the ETS1 binding intensity amounted to 4550.
Consider CACCTCAGCTTCCTGTGTAGCTGGGACCACAGGCAT, for which the ETS1 binding intensity was determined as 888.
Consider AGACGGGACCGGAAGCCGGGCCGCAGGCGGCCGGGC, for which the ETS1 binding intensity turned out to be 6650.
Consider AACCCACCGGATGGAAGCTGCCACTCAGCCGCAGGA, for which the ETS1 binding intensity worked out at 1700.
Same read-out and setting: in the case of ATGCTAGAAAGCAGGAAGCCACAGACACGCCCCAAC it was 1120; in that of GCCACACAGGCAGGAAAGCCACAGCCCACGTCTCCG, 378; in that of CGCCGCTCAACTTCCGGCAACCACAGCTCTCTCTGA, 3870.
In the case of ACCCCAGGTACCGGAAGACCACAATTCCCAGGAGTC, the ETS1 binding intensity is 3710.
As to CGGGAACACCCACTTCCGCCACAGACCTGCTCAAAA, the ETS1 binding intensity is 1380.
In the case of AGGAGCCGGAAGTCCCGCCCACGCACCCCCCGCAGG, the ETS1 binding intensity was determined as 8270.
Still for that read-out and setting: in the case of AGGTTTTGAAAGAGGAAACCACATACCCGAAAACCA it was 2030; in that of GCCCAGTTCTCGCATCCGGTCTGCGGCGCGCTCGGG, 5020; in that of AACATCCGGTTCCCGGTTCTGCCCCCTACCGCAGCT, 5870.
As to AGACCCGGAAATGGTGGGTGTTTCTTGCAACCACGG, the ETS1 binding intensity is 2290.
As to AACAGCACACAGGAAGTTACCGCTGAAGCAAAGGAG, the ETS1 binding intensity stood at 4760.
CCAGCCCAGGAAACAAGGAACCCCAAAGCCACAGGA: the ETS1 binding intensity amounted to 579.
Same read-out and setting: in the case of GGAGAGTTGACTTCCGGCGGCTTGTGGGAGTGCTGG it was 2640; in that of GCCTCCTCCCATTTCCTCCATGTGGTCAATCCAGTT, 731.
As for GTTGTCTTGCCCAAAGGAAGTGGTTACTAGACCAGA, the ETS1 binding intensity was determined as 4870.
For TAGACTAACAGGGGAGGAAGTGGGTTGCAAGCCGTG, the ETS1 binding intensity is 2740.
For AAAAGGCACCAGGAAATGACAGCACCGCAGCACGCC, the ETS1 binding intensity stood at 2020.
As to TTGCTCCCGGAAGCCCCGCCCGACCGCGGCTCCTGA, the ETS1 binding intensity was found to be 1970.
As for CCCAATTTCCTTTGCTCTGCTGTCTGCCAACCGCAA, the ETS1 binding intensity stood at 491.
GGCAACCTGAGCTTCCGTGTAAAACCACAGTGTGAC: the ETS1 binding intensity came out at 964.
For the sequence CCACCCTCCGTCCGGCCGCGACCGCGAGGAGGAAGA, the ETS1 binding intensity was 1060.
Turning to ACAGATCCAAGGAAGCATATCCCGCAAGCAACTGTT, the ETS1 binding intensity is 589.
Still for that read-out and setting: next, CAAAGTGATGGGGGAAATGGTTGTGGTTTTGGGTGG: 3760.
